CDC25B CDK2 inh: human CDC25B-CDK2/CyclinA binding inhibition; HTRF CDC25B-CDK2/CyclinA binding, anti-His/anti-Flag; hits give high values; z-score (concentration not given with the values); actives 0.72% (n = 94,000); in the data active = z-score above about 3.2
HIV TAR-Tat: HIV-1 TAR-Tat binding disruption. actives 0.6% (n = 100,000). HIV-1 TAR RNA, Tat peptide displacement FRET; hits give high values. z-score (no concentration beside the values); active = z-score of 3 or more in at least 2 runs
* hit, by the source's call; x = no result given. In the library only some 0.86% were active in any assay of this set; here they are far more common.

SMILES | CDC25B CDK2 inh | HIV TAR-Tat
CCN(CC)CCNC(=O)C1CCN(c2nnc(-n3cccc3)s2)CC1 | -0.38 | 2.37
Cn1c(CN2CCOCC2)nc2cc(NC(=O)c3ccco3)ccc21 | -2.48 | 0.51
CCCCN(CC)CCNC(=O)c1nn(C)c2c1CS(=O)(=O)c1ccccc1-2 | 0.55 | 0.79
Cn1c(/C=C/c2ccc3c(c2)OCO3)nc2ccccc2c1=O | 0.59 | 0.6
CCOC(=O)C1CCN(c2nnc(-n3c(C)ccc3C)s2)CC1 | 4 | -0.52
COc1cccc2c1Oc1[nH]c(-c3ccccc3F)nc(=S)c1C2 | -0.72 | -0.18
CCOc1ccc(C2CC(=O)N3CN(CCO)CSC3=C2C#N)cc1 (centres undefined) | 0.17 | 1.28
CCOc1cc(C2CC(=O)N3CN(c4ccc(Br)cc4)CSC3=C2C#N)ccc1O (centres undefined) | 2.96 | 26.8*
CC(CCc1ccco1)NC(=O)c1nn(C)c2c1COc1ccccc1-2 (centres undefined) | 0 | 0.57
O=C(NCCc1cccs1)c1ccc(-n2ccc3ccccc32)s1 | x | -0.24
O=C(NCCN1CCCc2ccccc21)Nc1ccc2c(c1)OCCO2 | 1.17 | 0.17
O=C(O)CN(CCN(CC(=O)O)Cc1ccccc1O)Cc1ccccc1O | x | 2.22
Cc1sc2ncn(CC(=O)N(C)C3CCCCC3)c(=O)c2c1S(=O)(=O)N1CCN(C)CC1 | 14.6* | -0.17
COc1ccc(CN2CSC3=C(C#N)C(c4cccs4)CC(=O)N3C2)cc1 (centres undefined) | 3.99* | -0.08
CC(=O)N1CCOc2ccc(S(=O)(=O)NC3CCCCC3C)cc21 (centres undefined) | -1.86 | 2.22
COCC(C)NC(=O)C1CC(c2cc(OC)ccc2OC)=NO1 (centres undefined) | -1 | -0.78
O=C1Nc2c(C(=O)O)cccc2C1=O | 1.4 | 21.4*
CC1CCC(Nc2c(-c3ccc(C(C)C)cc3)c(=O)c2=O)CC1 (centres undefined) | x | 1.36
O=S1(=O)C[C@H](N2CCN(c3ccc(F)cc3)CC2)[C@@H](S(=O)(=O)c2ccccc2)C1 | -0.19 | 1.02
O=C(c1cc(O)c(O)c(O)c1)c1ccc(O)c(O)c1O | x | 32.5*
Cc1ccc2c(=O)c(C(=O)O)c[nH]c2n1 | 1.51 | 19.6*
COc1ccc(NC(=O)c2sc(=S)n3c2[nH]c(=O)c2sccc23)cc1OC | x | 9.21*
COc1ccc(NC(=O)Nc2nnc(CC(=O)Nc3ccc(C)cc3)s2)cc1 | 5.53* | x
CSc1ccc(C2CC(=O)N3CN(c4ccccc4F)CSC3=C2C#N)cc1 (centres undefined) | 0.14 | 2.34
Cc1oc2ncn3nc(-c4ccc(CN5CCCCC5)o4)nc3c2c1C | x | 0.78
SMILES | CDC25B CDK2 inh | HIV TAR-Tat
COc1ccc2cc(S(=O)(=O)c3ccc(Cl)cc3)c(=O)oc2c1 | -2.52 | x
CC(/C=N/O)=N\Nc1ccccc1 | -1.8 | x
N/C(=N\S(=O)(=O)c1cc(C(F)(F)F)cc(C(F)(F)F)c1)N1CCSCC1 | -1.05 | x
Cc1cc(C)c2c(=O)cc(C(=O)Nc3sc4c(c3C(=O)NCc3ccco3)CCC4)oc2c1 | 4.01* | 2.01
CCN(CC)CCCNC(=O)c1nn(C)c2c1CS(=O)(=O)c1ccccc1-2 | -1.52 | 6.92*
COc1ccc(CN2CSC3=C(C#N)C(c4ccc(OC)cc4)CC(=O)N3C2)cc1 (centres undefined) | 6.34* | 2.34
CNC(=O)CCc1nc2sc3c(c2c(=O)[nH]1)CCCCC3 | x | 0.79
Cc1csc2nc(COC(=O)C(C)C)cc(=O)n12 | x | 0.98
O=c1c2cccnc2n(Cc2ccc(Cl)cc2)c(=O)n1C1CCCCC1 | -0.52 | -0.64
CCOc1cc(C2CC(=O)N3CN(Cc4ccco4)CSC3=C2C#N)ccc1O (centres undefined) | 2.11 | 1.73
CCOC(=O)c1sc2ccccc2c1S(=O)(=O)N1CCN(c2ncccn2)CC1 | x | 0.69
N#CC1=C2SCN(c3ccccc3)CN2C(=O)CC1c1cccs1 (centres undefined) | 16.9* | -0.09
CCOC(=O)c1c(NC(=O)CCNS(=O)(=O)c2ccc(Cl)cc2)sc2c1CCCC2 | -0.1 | x
CN1CCC(N(Cc2ccco2)C(=O)Cn2c(=O)oc3ccccc32)CC1 | x | 1.15
COc1ccc2c(c1)Cc1sc(NC(=O)c3ccc(OC)c(OC)c3)nc1-2 | 18.7* | -0.93
COCCN1CCn2c(nc3cc(Cl)ccc32)C1 | 0.96 | 0.82
CC(CS(=O)(=O)c1ccc2c(c1)NC(=O)CS2)C(=O)NCc1ccco1 (centres undefined) | x | 5.27*
Clc1cccc(-c2ccc(-c3nn4c(-c5ccco5)nnc4s3)o2)c1 | -0.52 | 17.4*
COc1ccc(N2CSC3=C(C#N)C(c4c(F)cccc4Cl)CC(=O)N3C2)c(OC)c1 (centres undefined) | 0.86 | 1.89
O=C(O)c1ccc2c(c1)C1C=CCC1C(c1cccc(F)c1)N2 (centres undefined) | 0.43 | 9.31*
Cc1ccccc1CSc1nc2c(c(=O)[nH]1)C(c1ccc(O)c(O)c1)CC(=O)N2 (centres undefined) | 2.85 | 25.2*
CS(=O)(=O)NCCc1ccc(S(N)(=O)=O)cc1 | -1.6 | 2.68
COc1cc(Br)c(CC2c3cc(OC)c(OC)cc3CCN2C)cc1OC (centres undefined) | x | 0.98
CCC(=O)NC(NC(=S)Nc1ccc(Cl)c(Cl)c1)C(Cl)(Cl)Cl (centres undefined) | -3.59 | x
CC(=O)N1c2ccc(S(=O)(=O)N3c4ccccc4CC3C)cc2CC1C (centres undefined) | x | 0.07
SMILES | CDC25B CDK2 inh | HIV TAR-Tat
CCCCCOC(=O)C1=C(C)Nc2nnnn2C1c1ccc(SC)cc1 (centres undefined) | -0.16 | -0.98
CCOC(=O)C1CCN(c2ccc([N+](=O)[O-])s2)CC1 | x | 3.46*
COc1ccc(C)cc1S(=O)(=O)N1CCc2cc3cccc(C)c3nc21 | -2.35 | 0.8
CCn1c[n+](CC(O)COc2ccccc2)c2cc(C)c(C)cc21 (centres undefined) | 16* | 0.83
CC1CC(C)CN(c2nc(Nc3ccc(F)cc3)c3cnn(C)c3n2)C1 (centres undefined) | x | -1.79
Cc1cc(NCc2ccc3c(c2)OCO3)n2nc(-c3ccco3)nc2n1 | x | -1.27
O=C(NCCN1CCN(c2ccccc2F)CC1)c1cc2c(s1)-c1ccccc1SC2 | -0.02 | 0.13
Fc1ccc(-c2noc3ncnc(Nc4cccc(Cl)c4)c23)cc1 | x | -0.52
Cc1ccc(S(=O)(=O)[C@H]2CS(=O)(=O)C[C@@H]2N2CCc3ccccc3C2)cc1 | -1.8 | 0.99
CC1(C)OC(=O)C(=CNc2ccc(F)c(Cl)c2)C(=O)O1 | -1.55 | x
Cc1cc(=O)oc2cc(O)cc(O)c12 | x | 1.17
CC(=O)NCCNC(=O)CCc1nc2sc3c(c2c(=O)[nH]1)CCCCC3 | x | 5.98*
CC(C)CCNC(=O)CSc1nc2ncccc2o1 | x | 0.42
COc1ccc(C2CC(=O)N3CN(C4CCCC4)CSC3=C2C#N)cc1 (centres undefined) | 5.53* | 0.43
CCOC(=O)/C=C/C(=O)O | -0.92 | x
CC1CC(C)CN(C(=O)CCS(=O)(=O)c2ccc3c(c2)n(C)c(=O)c(=O)n3C)C1 (centres undefined) | -2.4 | 2.63
Cn1c(=O)n(Cc2ccccc2Cl)c(=O)c2c1nc1n2CCN1Cc1ccco1 | -1.8 | x
COCCn1c(C)cc(C(=O)C(=O)Nc2nnc(-c3cccs3)s2)c1C | -2.33 | 2.85

Bioassay records: PubChem, Center for Chemical Genomics, University of Michigan
